{"source": "PubChem BioAssay AID2685", "about": "(National Center for Advancing Translational Sciences (NCATS), 2010)", "note": "About 2,100 (0.66%) of roughly 320,000 compounds were called active. Not shown: some 53% with an inconclusive outcome. Calls follow the shape of the dose curve; as a rule, active = well fitted inhibition curve with a large enough effect in the signal ratio, with a control signal flat (not every such curve was filed as active); inconclusive = small, poorly fitted or top-dose-only effect, or effect the other way, or a change in a side signal; inactive = flat fitted curve, though single readings scatter; the % refers to the signal ratio. This excerpt belongs to a sample that is enriched for actives. Potency is read from the fitted curve at half-maximal effect."}
{"test": "qHTS Assay for Lipid Storage Modulators in Drosophila S3 Cells;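 as to cell number change: cells counted by Cell Tracker Red CMTPX staining in the red channel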; as to lipid storage change, negative = inhibition: % is scaled to controls: 0 for no effect and ±100 for the full control effect", "settings": "BODIPY lipid droplet fluorescence, 18-24 h, cells fed with added oleic acid; cell number change: measured here: cell count max response; series mostly up to 46.1 µM; lipid storage change, negative = inhibition: at the top concentration", "method_in_brief": "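Laser-scanning cytometry quantifies lipid droplet accumulation (500–530 nm total intensity; droplet/cell object ratio) in oleic acid-fed (400 uM added) Drosophila S3 cells treated with a concentration series. 20 uM Triacsin C defined 100% inhibition.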", "units": {"cell number change": "%"}}
{"smiles": "O=C(CC1C(=O)NCCN1Cc1cccc(F)c1)NC1CCCCC1", "note": "(centres undefined)", "outcome": "inactive", "cell number change": 13.2}
{"smiles": "CCCc1ccc2oc(C(=O)N3CCN(c4cnccn4)CC3)c(C)c2c1", "lipid storage change, negative = inhibition": "0.562% (inactive)", "cell number change": -14.5}
{"smiles": "O=c1[nH]c(COc2ccc(Br)cc2Cl)nc2ccccc12", "lipid storage change, negative = inhibition": "5.12% (inactive)", "cell number change": -15}
{"smiles": "O=C(NC1CC1)C1CCN(C(=O)c2ccccc2Cl)CC1", "outcome": "inactive"}
{"smiles": "COc1ccc(OC)c(NC(=O)c2cc(-c3c(C)cc(C)cc3O)n[nH]2)c1", "Potency": "206 nM (active)", "cell number change": 13.7}
{"smiles": "COc1ccc(CN2CCC(C)CC2)cc1OCc1ccccc1", "lipid storage change, negative = inhibition": "9.08% (inactive)", "cell number change": 4.43}
{"smiles": "c1ccc(-c2cn(C[C@H]3CC[C@@H]([C@@H]4CC[C@H](Cn5cc(-c6ccccn6)nn5)O4)O3)nn2)nc1", "lipid storage change, negative = inhibition": "7.69% (inactive)", "cell number change": 28.2}
{"smiles": "CNC(=O)C(=O)Nc1nc(C23CC4CC(CC(C4)C2)C3)cs1", "lipid storage change, negative = inhibition": "0.543% (inactive)"}
{"smiles": "CCN(CC)S(=O)(=O)c1cc(NC(=O)CNc2cccc(S(=O)(=O)N3CCOCC3)c2)ccc1C", "Potency": "2060 nM (active)", "cell number change": -23.6}
{"smiles": "COc1ccc(N2CCCn3c2nc2c3c(=O)n(CCN3CCOCC3)c(=O)n2C)cc1", "lipid storage change, negative = inhibition": "-1% (inactive)", "cell number change": -8.81}
{"smiles": "Clc1ccc(-c2nnc(N3CCOCC3)o2)cc1", "outcome": "inactive", "cell number change": 3.72}
{"smiles": "O=C(NCc1cccc(Cl)c1)C1CCC(=O)N(CCCN2CCCC2=O)C1", "note": "(centres undefined)", "Potency": "1840 nM (active)", "cell number change": 15.8}
{"smiles": "CCCCN1C(=O)/C(=c2\\sc3nc(=O)c(-c4ccccc4)nn3c2=O)c2ccccc21", "lipid storage change, negative = inhibition": "-21.2% (inactive)", "cell number change": -10.9}
{"smiles": "Cc1ccc(NC(=O)CNc2cccc(S(=O)(=O)N3CCCCC3)c2)cc1F", "Potency": "1460 nM (active)"}
{"smiles": "O=c1oc(-c2cccs2)nc2sc3c(c12)CCC3", "lipid storage change, negative = inhibition": "-1.18% (inactive)", "cell number change": 1.06}
{"smiles": "CCc1c(C)sc(NC(=O)c2cccs2)c1C#N", "lipid storage change, negative = inhibition": "-1.11% (inactive)", "cell number change": -15.6}
{"smiles": "O=C(Cc1ccc([N+](=O)[O-])cc1)N1CCN(c2ccc([N+](=O)[O-])cc2)CC1", "outcome": "inactive", "cell number change": 2.07}
{"smiles": "O=C(CN1C(=O)CCS(=O)(=O)c2ccccc21)NCc1ccc2c(c1)OCO2", "lipid storage change, negative = inhibition": "14.7% (inactive)", "cell number change": -18.6}
{"smiles": "Cc1ccc(-c2csc3ncnc(SCC(=O)NCc4ccc5c(c4)OCO5)c23)cc1", "lipid storage change, negative = inhibition": "4.42% (inactive)", "cell number change": -1.52}
{"smiles": "Cc1cccc(C(=O)NCC(=O)OCc2cc(=O)n3ccsc3n2)c1", "lipid storage change, negative = inhibition": "18.6% (inactive)", "cell number change": -4.9}
{"smiles": "CC1CCc2sc(C(=O)NNC(=S)NCC3CCCO3)cc2C1", "note": "(centres undefined)", "lipid storage change, negative = inhibition": "7.7% (inactive)", "cell number change": 20}
{"smiles": "CC(C)N1CCc2c(sc(NC(=O)c3ccc(S(=O)(=O)N(C)CC4CCCO4)cc3)c2C(N)=O)C1", "note": "(centres undefined)", "Potency": "7310 nM (active)", "cell number change": -19.4}
{"smiles": "Cc1ccc2[nH]c(=O)c(CN(C)C(=O)c3cccs3)cc2c1", "lipid storage change, negative = inhibition": "-3.04% (inactive)", "cell number change": -11.8}
{"smiles": "COc1ccc(N2C(=O)CN(Cc3ccc(OC)c(OC)c3)C2=S)cc1", "lipid storage change, negative = inhibition": "-2.11% (inactive)", "cell number change": 10.4}
{"smiles": "CCn1nc(NC(=O)C(C)(C)C)c2cc3cccc(C)c3nc21", "Potency": "2910 nM (active)", "cell number change": 12.4}
{"smiles": "CCn1nc(NS(=O)(=O)c2ccc([N+](=O)[O-])cc2)c2cc3cccc(C)c3nc21", "Potency": "1460 nM (active)", "cell number change": -19.5}
{"smiles": "CCc1nnc(NC(=O)Cc2ccc(OC)c(OC)c2)s1", "lipid storage change, negative = inhibition": "-9.59% (inactive)", "cell number change": 9.15}
{"smiles": "Cc1cccc(C(=O)NC2CCCCCCC2)c1", "lipid storage change, negative = inhibition": "6.47% (inactive)", "cell number change": 5.98}
{"smiles": "CCN1CCc2c(sc(NC(=O)c3ccc(S(=O)(=O)N(C)CC4CCCO4)cc3)c2C(N)=O)C1", "note": "(centres undefined)", "Potency": "2910 nM (active)", "cell number change": -26.3}
{"smiles": "COC(=O)c1cc(CNC(=O)c2sccc2-c2ccccc2)ccc1OC", "lipid storage change, negative = inhibition": "-18.3% (inactive)", "cell number change": -10.7}
{"smiles": "CCn1c(SCC(=O)Nc2cccc(S(=O)(=O)N(C)c3ccccc3)c2)nnc1C1CC1", "outcome": "inactive", "cell number change": 0.735}
{"smiles": "CCOC(=O)C(NC(C)=O)(Nc1ccc(F)cc1)C(F)(F)F", "note": "(centres undefined)", "lipid storage change, negative = inhibition": "-1.37% (inactive)", "cell number change": -0.408}
{"smiles": "Cc1ccccc1CNC(=O)CCC(=O)N1CCOc2ccc(Cl)cc21", "lipid storage change, negative = inhibition": "6.67% (inactive)", "cell number change": 5.19}
{"smiles": "CCN1CCc2c(sc(NC(=S)NC(=O)c3ccc(Cl)cc3)c2C(N)=O)C1", "lipid storage change, negative = inhibition": "-5.13% (inactive)", "cell number change": 6.82}
{"smiles": "NS(=O)(=O)c1ccc(CNC(=S)NC2CCCCC2)cc1", "lipid storage change, negative = inhibition": "-3.85% (inactive)", "cell number change": -8.89}
{"smiles": "Cc1ccccc1-n1ncc2c1CC(C)(C)CC2NC(=O)c1snnc1C", "note": "(centres undefined)", "lipid storage change, negative = inhibition": "2.11% (inactive)", "cell number change": 7.34}
{"smiles": "CC[C@H](C)NC(=O)CCCCCn1c(=S)[nH]c2c([nH]c3ccc(OC)cc32)c1=O", "lipid storage change, negative = inhibition": "-12.6% (inactive)", "cell number change": -11.2}
{"smiles": "O=C(Nc1ccc(Cl)cc1)Nc1ccon1", "lipid storage change, negative = inhibition": "-1.42% (inactive)", "cell number change": 28.2}
{"smiles": "COC(=O)c1ccccc1NC(=O)CNc1ccc(F)c(S(=O)(=O)N2CCOCC2)c1", "Potency": "3260 nM (active)", "cell number change": 0.245}
{"smiles": "CC(=O)Nc1ccc(-c2csc(NC(=O)C3=COCCO3)n2)cc1", "lipid storage change, negative = inhibition": "-16.5% [at 0.0737 µM] (inactive)"}
{"smiles": "Cc1ccc(C)c(NC(=O)CSc2nc(C)cc(C)c2C#N)c1", "lipid storage change, negative = inhibition": "11.2% (inactive)", "cell number change": -1.26}
{"smiles": "COc1cc(S(=O)(=O)N2CCOCC2)ccc1NC(=O)COC(=O)c1ccccn1", "lipid storage change, negative = inhibition": "-3.84% (inactive)", "cell number change": 9.96}
{"smiles": "CCCS(=O)(=O)c1nc(S(=O)(=O)c2ccc(C)cc2)c(N2CCN(C)CC2)s1", "outcome": "inactive"}
{"smiles": "COc1cccc(/C=C2\\SC(=O)N(CC(=O)NC3CCS(=O)(=O)C3)C2=O)c1", "note": "(centres undefined)", "outcome": "inactive", "cell number change": 0.472}
{"smiles": "O=C(c1ccco1)N1CCCC(c2nc3c(nnn3Cc3ccccc3)c(=O)[nH]2)C1", "note": "(centres undefined)", "lipid storage change, negative = inhibition": "7.52% (inactive)", "cell number change": 1.8}
{"smiles": "CN1/C(=C\\C(=O)c2cccc([N+](=O)[O-])c2)Sc2ccccc21", "Potency": "1840 nM (active)", "cell number change": -22.2}
{"smiles": "CC(Sc1nccn1C)C(=O)Nc1ccc(C(N)=O)cc1", "note": "(centres undefined)", "cell number change": 24.6, "lipid storage change, negative = inhibition": "-16.1% [at 0.0737 µM] (inactive)"}
{"smiles": "Cc1cccc(C(=O)NCCC(=O)NCc2ccccc2Cl)c1", "Potency": "1840 nM (active)", "cell number change": -17.5}
{"smiles": "Cc1c(NC(=O)C2(c3ccccc3)CCOCC2)c(=O)n(-c2ccccc2)n1C", "outcome": "inactive", "cell number change": -18.3}
{"smiles": "Cc1ccc(C)c(NC(=O)CN(C)C(=O)Cc2ccccc2)c1", "lipid storage change, negative = inhibition": "3.1% (inactive)", "cell number change": 0.0719}
{"smiles": "N#Cc1ccccc1S(=O)(=O)N1CCN(S(=O)(=O)c2ccc(Br)c(C(=O)O)c2)CC1", "lipid storage change, negative = inhibition": "-3.74% (inactive)"}
{"smiles": "COc1ccc([N+](=O)[O-])cc1NCC(=O)Nc1cc(S(=O)(=O)N2CCCCC2)ccc1C", "Potency": "16400 nM (active)", "cell number change": -23.1}
{"smiles": "Cc1cccc(NC(=O)CC2C(=O)NC3CCCCC3N2C(=O)c2ccccc2Cl)c1", "note": "(centres undefined)", "outcome": "inactive", "cell number change": 7.35}
{"smiles": "O=C(c1c(F)cccc1F)N1CCCC1", "lipid storage change, negative = inhibition": "0.776% (inactive)", "cell number change": 7.6}
{"smiles": "O=C(N/N=C/c1ccc2ccccc2c1)c1ccc(COc2ccc3c(c2)CCC3)o1", "lipid storage change, negative = inhibition": "-2.67% (inactive)", "cell number change": -8.3}
